Compound activity (PubChem)
Most compounds without a hit are left out; they make up all but 27% or so of the library.
CYP2C19 act: human CYP2C19 activators, primary screen, biochemical, luminescence. Cytochrome P450 2C19 (Homo sapiens), P33261. activation factor at 5 µM. AID 1025, 2008. 96,000 tested, under 10 active. recombinant CYP2C19, luciferin-H EGE luminescence; active compounds read high; 0 = fully inhibited enzyme, 1 = untreated enzyme;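 active = activation factor of at least 2 at 5 µM in the primary screen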;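 note: 0 = wells with 2.5 mM tranylcypromine and 1 = vehicle-only wells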
CYP2C9 inhib: blockers of cytochrome P450 2C9 activity – biochemical, luminescence, ADME assay, primary screen; P11712; CYP2C9 Supersomes, luciferin-H conversion; inhibition, % at 5 µM; 96,000 tested, 20% active;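 active = blocking of liver enzyme CYP2C9 beyond about 50% at 5 µM, limit read from the data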
CYP2C19 inh: blockers of cytochrome P450 2C19 activity – biochemical, luminescence, ADME assay, primary screen; P33261; CYP2C19 Supersomes, luciferin-H EGE luminescence, 30 min; inhibition, % at 5 µM; 96,000 tested, 21% active; AID 778, 2007;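 active = CYP2C19 inhibition above a set limit at 5 µM in the primary screen, cut at about 50% in these data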;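 note: plate controls were negative control wells for no effect and 2.5 mM tranylcypromine positive control for full effect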
sEH activator: soluble epoxide hydrolase activators, primary screen, biochemical, human sEH; Bifunctional epoxide hydrolase 2 (Homo sapiens), P34913; purified human sEH enzymatic activity, activator screen; activation, % at 2 µM; 91,000 tested, 0.04% active; in the data active = activation above about 37%
Target sequence (P34913 whole entry, looked up): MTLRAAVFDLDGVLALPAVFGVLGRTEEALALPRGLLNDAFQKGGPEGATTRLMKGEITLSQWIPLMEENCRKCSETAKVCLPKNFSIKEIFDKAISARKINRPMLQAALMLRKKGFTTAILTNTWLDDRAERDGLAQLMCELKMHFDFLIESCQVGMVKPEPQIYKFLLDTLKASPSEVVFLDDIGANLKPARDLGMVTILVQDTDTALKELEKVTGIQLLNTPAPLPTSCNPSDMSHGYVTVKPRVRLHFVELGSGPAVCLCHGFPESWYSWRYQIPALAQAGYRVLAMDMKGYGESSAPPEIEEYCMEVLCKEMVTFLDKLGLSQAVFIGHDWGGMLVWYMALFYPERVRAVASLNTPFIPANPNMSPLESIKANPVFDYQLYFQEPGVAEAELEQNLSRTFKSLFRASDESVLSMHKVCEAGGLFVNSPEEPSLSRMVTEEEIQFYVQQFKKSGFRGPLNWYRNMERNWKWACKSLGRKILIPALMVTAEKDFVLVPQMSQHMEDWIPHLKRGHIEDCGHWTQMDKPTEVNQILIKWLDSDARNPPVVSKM
sEH inh: soluble epoxide hydrolase inhibitors, primary screen, biochemical, human sEH. 91,000 tested, 0.34% active. recombinant human sEH enzymatic activity assay. Bifunctional epoxide hydrolase 2 (Homo sapiens), P34913. inhibition, % at 2 µM; in the data active = inhibition above about 80%
CYP2C9 act: human CYP2C9 activators, primary screen, biochemical, luminescence | activation factor at 5 µM | Cytochrome P450 2C9 (Homo sapiens), P11712 | recombinant CYP2C9, luciferin-H conversion; active compounds read high; factor 1 = untreated enzyme, 0 = blocked | 96,000 tested, 1.4% active;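 active = activation factor of 2 or more for CYP2C9 at a 5 µM dose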;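 note: 0 = sulfaphenazole-blocked wells and 1 = vehicle-only wells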
* hit, by the source's call; · = not tested or not shown.

SMILES	CYP2C19 act	CYP2C9 inhib	CYP2C19 inh	sEH activator	sEH inh	CYP2C9 act
CC1(C)CC(NC(=O)C23CCC(C)(C(=O)C2)C3(C)C)CC(C)(C)N1 (stereo unspecified)	1	60.1*	-1.1	7.7	-8.1	0.4
O=C(CCn1c(=O)[nH]c2ccccc2c1=O)N1CCN(c2ccc(Cl)cc2)CC1	0.9	15.4	12.8	14.9	-17.7	0.8
O=[N+]([O-])c1cc(C(F)(F)F)ccc1N/N=C/c1cc2ccccc2nc1Cl	1	-0.8	-4.6	1.9	-2.3	1
O=C(CN1CCN(Cc2cccc(Cl)c2)C1=O)NCc1ccccn1	1.2	-11.9	-20.2	-8.7	7.2	1.1
CCC(CC)NC(=O)c1cc(OC)c(OC)c(OC)c1	1	3.0	3.5	·	·	1
O=C(CCCc1ccccc1)Nc1cccc2c1CCCC2	1	-157.2	-0.6	-47.0	48.7	2.6*
CC(SCc1ccccc1)C(=O)NC1CCCC1 (stereo unspecified)	0.2	74.2*	83.0*	0.6	1.0	0.3
Cc1ccc(CNC(=O)CCc2nc(-c3cccs3)no2)cc1	0.3	67.7*	69.9*	-27.1	25.1	0.3
Cc1nn(-c2ccccc2)c(C)c1NS(=O)(=O)c1ccccc1	0	91.0*	95.5*	·	·	0.1
O=C(c1cccc(S(=O)(=O)NCCOc2ccccc2)c1)N1CCN(c2ncccn2)CC1	0.1	87.2*	87.0*	2.0	1.2	0.1
COC(=O)c1ccc(C2C(C(C)=O)=C(C)Nc3ncnn32)cc1 (stereo unspecified)	0	25.9	96.5*	6.2	-4.4	0.7
C#CC(CO)N(CCN(Cc1ccccc1)C(C#C)CO)Cc1ccccc1 (stereo unspecified)	0	94.6*	100.0*	2.1	-0.7	0.1
O=C(COc1cc(Cl)ccc1Cl)Nc1nnc(CC(=O)N2CCOCC2)s1	1.1	20.2	-6.0	-17.1	18.3	0.8
O=C(c1cccc(F)c1)N1CCN(C2CCCCC2)CC1	0.9	-0.1	12.1	0.6	-2.4	1
O=C(NO)c1ccc(C(=O)N(C2CCCCC2)C2CCCCC2)cc1	1.1	-5.5	-8.0	-6.3	6.5	1.1
Cc1ccccc1C(=O)NC1CCN(CC(=O)Nc2nccs2)CC1	1.1	-9.7	-11.3	12.2	-10.5	1.1
CCOc1ccccc1OCCOc1ccccc1OC(C)C	0.4	10.7	56.0*	11.5	-14.5	0.9
CCOC(=O)c1ccc(N=c2sc(C(=O)OC)cc(=O)n2Cc2ccco2)cc1	0.8	48.6	15.9	·	·	0.5
O=C1CSC(c2cn(-c3ccccc3)nc2-c2ccc3c(c2)OCCO3)N1CCN1CCOCC1 (stereo unspecified)	0.2	77.9*	80.7*	7.7	-7.2	0.2
N#Cc1ccc(Sc2nc3ccccc3[nH]2)cc1C#N	0.2	31.3	76.2*	·	·	0.7
c1ccc(CCNc2ncnc3scc(C4COc5ccccc5O4)c23)cc1 (stereo unspecified)	0.4	72.9*	56.8*	13.7	-17.0	0.3
Cc1ccc(Nc2nc(-c3sc(NC(=O)c4ccco4)nc3C)cs2)cc1	0.8	28.5	21.6	-8.0	6.1	0.7
CC(Oc1ccc2c(-c3ccccc3)cc(=O)oc2c1)C(=O)O (stereo unspecified)	0.9	74.1*	8.6	7.3	-7.7	0.3
CS(=O)(=O)N(CC(=O)NCc1ccncc1)Cc1ccc(Cl)cc1	0	93.7*	99.1*	8.3	-5.6	0.1
Cc1cc(=O)[nH]c(SCCOc2ccc(OC(C)C)cc2)n1	0.3	74.7*	66.1*	6.8	-2.8	0.3
SMILES	CYP2C19 act	CYP2C9 inhib	CYP2C19 inh	sEH activator	sEH inh	CYP2C9 act
O=C(CSCC(=O)Nc1ccc2ccccc2c1)NCc1ccccc1	0.8	-2.2	18.6	12.4	-12.4	1
COc1ccc(Cc2nnc(SCC(=O)c3ccccc3)o2)cc1	0.2	78.6*	77.4*	2.8	-2.5	0.2
Cc1ccc(-c2nnc(N3CCN(C(=O)COc4ccccc4)CC3)c3ccccc23)cc1	0.2	86.8*	79.3*	13.2	-14.6	0.1
C1CCC(c2nn3c(-c4n[nH]c5c4CCC5)nnc3s2)CC1	0.1	31.7	87.2*	5.8	-7.2	0.7
CCN(CC)C(=O)N1CCC(NC(=O)c2ccc(C(C)(C)C)cc2)CC1	1	-26.4	-2.0	4.7	-3.9	1.3
O=C(CSc1ccc2nnc(-c3ccccn3)n2n1)Nc1ccc2c(c1)OCCO2	0.7	65.5*	27.4	-1.3	0.6	0.3
COc1ccc(C(=O)Oc2cc(/C=N/NS(=O)(=O)c3ccccc3)ccc2OC)cc1	0.8	32.8	18.9	5.5	-3.6	0.7
C[N+]1(CCCCCCC(=O)/C=N/O)CCCCCC1	0.9	4.3	6.8	1.4	-0.6	1
CCN(CC)S(=O)(=O)c1ccc(OC)c(NC(=O)CSc2ccccc2)c1	0.5	89.2*	49.5	1.9	-1.5	0.1
O=C(COC(=O)C12CC3CC(CC(C3)C1)C2)Nc1ncc(Cl)cc1Cl	0.2	17.3	79.2*	-33.3	34.6	0.8
Cc1cc(Cl)ccc1OCC(=O)Nn1c(C)ccc1C	0.1	40.7	93.9*	-12.8	11.3	0.6
O=S(=O)(Cc1ccccc1)N1CCN(c2ccccc2)CC1	0.9	-33.4	8.4	-14.3	14.2	1.3
C/C=C/c1ccc(OCCCNC)c(OC)c1	0.9	11.5	9.4	8.4	-6.2	0.9
CCOC(=O)N1CCC(Nc2c(Nc3ccc(C)c(C)c3)c(=O)c2=O)CC1	1.1	-1.6	-13.2	5.4	-4.6	1
CCn1c2ccccc2c2cc(NS(=O)(=O)c3ccccc3C)ccc21	0.3	81.2*	65.8*	5.6	-5.5	0.2
CCC(C)C(=O)Nc1nc(C)c(-c2csc(Nc3ccc(Cl)cc3)n2)s1 (stereo unspecified)	0.6	57.6*	40.2	-9.3	14.4	0.4
O=C(CN(Cc1ccco1)C(=O)c1cccc(Cl)c1)Nc1c(Cl)cc(Cl)cc1Cl	0.5	62.4*	50.8*	10.9	-8.7	0.4
Cn1c(=O)c2c(nc(SCc3ccccn3)n2C)n(C)c1=O	1	4.8	2.9	·	·	1
CCOC(=O)c1c(N)sc2c(NC(C)=O)cccc12	0.9	32.3	14.9	-1.1	1.4	0.7
CN(C)c1nc2c(c(=O)[nH]c(=O)n2C)n1Cc1ccccc1Br	0.6	19.9	44.1	15.6	-13.9	0.8
CCOC(=O)C1(O)CSc2nc3sc(C(=O)O)c(C)c3c(=O)n21 (stereo unspecified)	1.2	-14.9	-17.9	1.7	-1.6	1.1
O=C(Nc1ccc2c(c1)OCCO2)C1CCCN(S(=O)(=O)c2cccc3nsnc23)C1 (stereo unspecified)	0.7	42.2	31.9	-58.7	57.4	0.6
COc1cccc(-c2nnc(SCC(=O)Nc3ccc(OC)c(OC)c3)n2N)c1	1	30.8	0.8	-8.9	8.4	0.7
COc1ccc(S(=O)(=O)N2CCCC2C(=O)Nc2nccs2)cc1 (stereo unspecified)	1	23.1	-0.4	10.2	-12.3	0.8
Cc1csc(NC(=O)c2c(O)c3c(n(CC(C)C)c2=O)CCCC3)n1	0.9	51.4*	14.5	-1.6	6.8	0.5
